Where “and” joins values, the source holds several entries; their conditions need not be identical. Equal entries are not always repeated. Records with an inconclusive call do not appear. Calls of active or inactive are those of the source. Unless noted, the call rests on the fitted dose curve; in most records, active means well fitted curve in the direction sought with a large enough effect; inconclusive means small, poorly fitted or top-dose-only effect, or another doubt; inactive means no such curve, though single readings can be large; an effect the other way counts as inactive or inconclusive.
What was measured:
[1] = NCATS anti-infectives library activity on HEK293 viability as a counter-qHTS vs the C. elegans viability qHTS (AID 1745854); further: potency means the concentration at half of the fitted maximal effect
In short: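 HEK293 cells, 1500 per well, exposed 24 hr at 37C in 5% CO2 to compounds in a 1:5 titration, up to 41.7 uM final. Viability read as CellTiter-Glo luminescence after 10 min at room temperature.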

[2] = AP1 Signaling Pathway (AID 357; active means well fitted curve in either direction with a large enough effect, not every such curve was filed as active;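 further: ME-180 reporter cells stimulated with EGF at its EC50 level; on the % scale 0 is the no-effect control and ±100 the full control effect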)
In short: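 First, ME-180 AP-1-bla cells were cultured overnight at 37 °C in low-serum Opti-MEM. Next, titrated compounds with EC50 EGF were incubated 5 hours. Finally, CCF4 was added for 2.5 hours and the 460/530 nm ratio recorded.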

[3] = biological target: Cytochrome P450 1A2 (Homo sapiens) (UniProt P05177); test: p450-cyp1a2 (AID 410; calls by dose curve; further: potency means the concentration at half of the fitted maximal effect)
In short: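 Human CYP1A2 (20nM) demethylated Luciferin-ME at its Km (100uM) in 100mM KPO4. After 10 min compound preincubation, NADPH regeneration ran the reaction 60 min at room temperature. Luciferin was read by luminescence, normalized to 57 uM furafylline.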

[4] = NFAT Signaling Pathway (AID 444; active means well fitted curve in either direction with a large enough effect, not every such curve was filed as active;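 further: carbachol stimulus at about its EC50 of 1 µM final; on the % scale 0 is the no-effect control and ±100 the full control effect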); details: Jurkat NFAT-bla M1, carbachol, beta-lactamase ratio, 5 h; at 17.2 µM (top of the series)
In short: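 Read-out: CCF4 FRET ratio (460 nm/530 nm) after 1 h RT dye loading, used for %activity and AC50 from titration series. Cells: Jurkat NFAT-β-lactamase/M1 line, treated with compound plus 1 uM carbachol for 5 h, 37 °C.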

[5] = biological target: Glucocorticoid receptor (Homo sapiens) (UniProt P04150); test: GR-GFP Redistribution (AID 450;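 active means compounds whose dose series gives a full or clear partial fitted curve of increased nuclear translocation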; further: potency means the concentration at half of the fitted maximal effect); details: U2OS GR-GFP nuclear translocation, laser cytometry, 2 h
[6] = biological target: Glucocorticoid receptor (Homo sapiens) (UniProt P04150); test: GR-EFC Redistribution (AID 451; calls by dose curve; further: potency means the concentration at half of the fitted maximal effect); details: CHO-K1 GR-EFC translocation, beta-gal luminescence, 2 h
In short: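 Translocation of GR-ED fusion to nuclear EA restores b-gal, read by luminescence after 1 h room-temperature detection. Engineered CHO-K1 biosensor cells, 1,000/well, exposed 2 h at 37 C to titrations up to 46 uM final.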

[7] = biological target: Mitogen-activated protein kinase 10 (Mus musculus) (UniProt Q61831); test: JNK3 AlphaScreen Assay (AID 530; active means well fitted curve in either direction with a large enough effect, not every such curve was filed as active;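 further: kinase came from lysate of stimulated human HepG2 cells; signal reports phosphorylation of biotinylated GST-cJun 1-79 at Ser73 with 10 µM ATP; on the % scale 0 is the no-effect control and ±100 the full control effect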)
In short: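 Room-temperature AlphaScreen kinase assay; pre-activated HepG2 lysate as JNK3 source, biotin-GST-cJun(1-79) substrate, 10 uM ATP, compound 15 min preincubation.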

[8] = biological target: 3',5'-cyclic-AMP phosphodiesterase 4B (Homo sapiens) (UniProt Q07343); test: qHTS Assay for Inhibitors of PDE-IV (AID 607; active means well fitted activation curve with a large enough effect in the main read-out, with a control signal flat, not every such curve was filed as active; further: % of control where 0% means no effect)
In short: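 HEK293 ACTOne cells with CNG channel (1000/well), endogenous PDE4; membrane potential dye, compounds up to 22.9 uM final. Fluorescence Ex 535/Em 590; RO 20-1724 (100 uM final) as reference.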

[9] = biological target: Cytochrome P450 2C9 (Homo sapiens) (UniProt P11712); test: qHTS Assay for Inhibitors and Substrates of Cytochrome P450 2C9 (AID 883); further: on the % scale 0 is the no-effect control and ±100 the full control effect; nearly all actives have a fitted effect of over 60% in size
In short: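 Turnover of Luciferin-H (100uM, KM) by 10nM human CYP2C9 was measured over 60 min at 37C with NADPH regeneration; inhibitors and some substrates reduce luminescence. Data normalized to sulphaphenazole 57uM.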

[10] = biological target: Cytochrome P450 3A4 (Homo sapiens) (UniProt P08684); test: qHTS Assay for Activators of Cytochrome P450 3A4 (AID 885); further: nearly all actives have a fitted effect of over 65% in size
In short: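 Human CYP3A4 (20 nM) with Luciferin-PPXE at 25 uM (its KM) in 200 mM KPO4; 10 min compound preincubation, then NADPH regeneration and 60 min reaction at RT. Luciferin read by luminescence; normalized to 57 uM ketoconazole full inhibition.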

[11] = biological target: Cytochrome P450 2D6 (Homo sapiens) (UniProt P10635); test: qHTS Assay for Inhibitors and Substrates of Cytochrome P450 2D6 (AID 891);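 further: luciferin methyl ether substrate demethylated by CYP2D6 with NADPH regeneration; on the % scale 0 is the no-effect control and ±100 the full control effect; nearly all actives have a fitted effect of over 60% in size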
In short: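 Human CYP2D6 (5 nM) with 30 uM Luciferin-ME EGE (at Km) in 100 mM KPO4, compound preincubated 10 min, then NADPH regeneration system for 60 min at room temperature. Luciferin read by luminescence; normalized to 1.43 uM quinidine.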

[12] = biological target: Cytochrome P450 2C19 (Homo sapiens) (UniProt P33261); test: qHTS Assay for Inhibitors and Substrates of Cytochrome P450 2C19 (AID 899); further: on the % scale 0 is the no-effect control and ±100 the full control effect; nearly all actives have a fitted effect of over 60% in size
In short: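 Reactions contain 5nM enzyme, 10uM Luciferin-H EGE (KM) and 50mM KPO4; compound preincubates 10 min at 37C, NADPH regeneration starts turnover for 60 min. Luminescence after detection reagent gives activity.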

[13] = biological target: Ubiquitin carboxyl-terminal hydrolase 1 (Homo sapiens) (UniProt O94782); test: Inhibitors of USP1/UAF1: Pilot qHTS (AID 504865);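 further: rhodamine fluorescence freed from ubiquitin-rhodamine substrate followed over time; top concentration of the series differs between compounds; on the % scale 0 is the no-effect control and ±100 the full control effect; nearly all actives have a fitted effect of over 35% in size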
In short: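 Enzyme-free wells gave the negative control, while test wells held 1nM USP1/UAF1 preincubated with compound for 15 min at room temperature. Ub-Rho at 150nM final started the reaction, and fluorescence at 480/540 nm was recorded kinetically.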

[14] = biological target: DNA dC->dU-editing enzyme APOBEC-3G (Homo sapiens) (UniProt Q9HC16); test: qHTS for inhibitors of Vif-A3G interactions: Validation (AID 588379); further: 0% is about no effect
In short: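 HeLa cells stably expressing Vif and A3G-eYFP, 700 cells/well, incubated overnight at 37 deg C, then exposed to compound overnight at 37 deg C. Inhibition of Vif-mediated degradation read as increased yellow fluorescence (Ex 488/Em 500-530) by laser-scanning cytometry.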

[15] = biological target: Nuclear receptor subfamily 1 group I member 3 (Homo sapiens) (UniProt Q14994); test: Primary qHTS for antagonist of constitutive androstane receptor (CAR) against the NCATS DSHEA and TCM libraries (AID 1794836);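 further: HepG2 cells stably expressing hCAR with CYP2B6 luciferase reporter stimulated by CITCO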
In short: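 Antagonist mode: CAR reporter luminescence (ONE-Glo) in HepG2-CYP2B6-hCAR cells stimulated with 48 uM CITCO (final) over 24 h at 37 C, compounds titrated; viability read first by CellTiter-Fluor fluorescence.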

[16] = Viability counterscreen for agonist of constitutive androstane receptor (CAR) against the NCATS DSHEA and TCM libraries (AID 1794838); further: 0% is about no effect
In short: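 Multiplexed counterscreen: after 24 h compound exposure with 0.75 uM PK11195, HepG2-CYP2B6-hCAR viability was quantified fluorimetrically (CellTiter-Fluor, 405/540 nm) prior to the ONE-Glo luciferase read.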

[17] = biological target: Nuclear receptor subfamily 1 group I member 3 (Homo sapiens) (UniProt Q14994); test: Primary qHTS for agonist of constitutive androstane receptor (CAR) against the NCATS DSHEA and TCM libraries (AID 1794839); details: Potency: CAR antagonist co-added at 0.75 µM unless noted;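 further: HepG2 cells expressing human CAR with a CYP2B6 reporter plus PK11195 antagonist; 0% is about no effect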
In short: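 Concentration–response screen in HepG2-CYP2B6-hCAR cells under 0.75 µM PK11195; 24 h exposure; luminescent reporter signal with multiplexed fluorescent viability.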

[18] = HepG2 viability counterscreen (readout 2: ATP content) against the NCATS DSHEA and TCM libraries (AID 1794840); further: 0% is about no effect
In short: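 After HepG2 cells attach for ~4 h, substances are added and incubated ~24 h at 37C, 5% CO2. GF-AFC fluorescence then CellTiter-Glo luminescence give protease and ATP readouts.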

[19] = biological target: Cytochrome P450 3A4 (Homo sapiens) (UniProt P08684); test: qHTS for inhibitors of CYP3A4 against the NCATS DSHEA and TCM libraries (AID 1919971);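 further: on the % scale 0 is the no-effect control and ±100 the full control effect; inhibition lowers luminescence from luciferin made by CYP3A4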
In short: (§1)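 Luminescent P450-Glo readout. Enzyme plus pro-luciferin substrate in manufacturer buffer (typically 100 mM KPO4); 15 min RT preincubation; 1x NADPH regenerating system, 30-45 min RT in the dark; detection reagent 30 min.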

[20] = biological target: Cytochrome P450 2C9 (Homo sapiens) (UniProt P11712); test: qHTS for inhibitors of CYP2C9 against the NCATS DSHEA and TCM libraries (AID 1919973);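 further: luminogenic pro-luciferin CYP2C9 substrate turned into luciferin with NADPH regeneration; on the % scale 0 is the no-effect control and ±100 the full control effect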
In short: as §1

[21] = KB-8-5-11 P-gp reporter qHTS against the NCATS DSHEA and TCM libraries (AID 1919977); further: 0% is about no effect
In short: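 Viability of drug-resistant KB-8-5-11 cells is measured by CellTiter-Glo luminescence following roughly 72 h treatment at 37C. Substances were titrated, with bortezomib as intraplate control.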

[22] = qHTS Counterscreen for compound interference against the NCATS DSHEA and TCM libraries (AID 1919978); details: firefly luciferase detection reagent interference, luminescence;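 further: compounds preincubated with 1 µM D-luciferin or buffer before detection reagent; % of control where 0% means no effect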
In short: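 Interference check: test samples were incubated with D-luciferin (final 1 uM) or buffer only for 15 min, room temperature, in a qHTS titration up to 39.8 uM, then developed with detection reagent and read by luminescence.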

[23] = Dual reporter qHTS for agonist of Pregnane X Receptor (hPXR) against the NCATS DSHEA and TCM libraries: Fluorescence readout (AID 1920058); further: 0% is about no effect
In short: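 hPXR-Luc HepG2 cells (2000/well) in phenol red-free medium with charcoal-stripped FBS attached for 5 h, then were exposed to compounds for about 24 h at 37 °C. Viability was read by CellTiter-Fluor fluorescence (Ex/Em 405/540 nm) after 1 h.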

[24] = Dual reporter qHTS for antagonist of Pregnane X Receptor (hPXR) against the NCATS DSHEA and TCM libraries: Fluorescence Readout (AID 1920061); further: 0% is about no effect
In short: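 hPXR-Luc HepG2 cells exposed 24 h at 37 C to compounds with 2 uM rifampicin in antagonist mode; luciferase luminescence measured by ONE-Glo, with CellTiter-Fluor viability read beforehand.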

[25] = biological target: Catechol O-methyltransferase (Homo sapiens) (UniProt P21964); test: Confirmatory Screen for Target Class Profiling of Small Molecule Inhibitors of Methyltransferases (AID 1745852; calls by dose curve); details: MTase-Glo luminescence, SAH detection, recombinant enzyme; measured here: COMT max response; stronger effect = lower value
[26] = biological target: Guanidinoacetate N-methyltransferase (Homo sapiens) (UniProt Q14353); test: as above; details: MTase-Glo luminescence, SAH detection, recombinant enzyme; activity change, negative = inhibition: at 85.7 µM (top of the series) unless noted
[27] = biological target: Nicotinamide N-methyltransferase (Homo sapiens) (UniProt P40261); test: as above; details: MTase-Glo luminescence, SAH detection, recombinant enzyme; measured here: NNMT max response; stronger effect = lower value
[28] = biological target: Phenylethanolamine N-methyltransferase (Homo sapiens) (UniProt P11086); test: as above; details: MTase-Glo luminescence, SAH detection, recombinant enzyme; measured here: PNMT max response; stronger effect = lower value
Phenylethanolamine N-methyltransferase (Homo sapiens), sequence (P11086 whole entry, looked up): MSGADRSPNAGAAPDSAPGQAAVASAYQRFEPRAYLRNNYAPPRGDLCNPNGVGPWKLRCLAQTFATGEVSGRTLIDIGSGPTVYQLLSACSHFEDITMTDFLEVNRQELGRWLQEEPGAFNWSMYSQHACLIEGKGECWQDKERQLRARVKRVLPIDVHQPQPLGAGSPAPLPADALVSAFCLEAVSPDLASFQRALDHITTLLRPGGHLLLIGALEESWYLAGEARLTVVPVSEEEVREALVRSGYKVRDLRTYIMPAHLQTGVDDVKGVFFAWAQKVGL

Glucocorticoid receptor (Homo sapiens), sequence (P04150 whole entry, looked up, the tested form may be a part): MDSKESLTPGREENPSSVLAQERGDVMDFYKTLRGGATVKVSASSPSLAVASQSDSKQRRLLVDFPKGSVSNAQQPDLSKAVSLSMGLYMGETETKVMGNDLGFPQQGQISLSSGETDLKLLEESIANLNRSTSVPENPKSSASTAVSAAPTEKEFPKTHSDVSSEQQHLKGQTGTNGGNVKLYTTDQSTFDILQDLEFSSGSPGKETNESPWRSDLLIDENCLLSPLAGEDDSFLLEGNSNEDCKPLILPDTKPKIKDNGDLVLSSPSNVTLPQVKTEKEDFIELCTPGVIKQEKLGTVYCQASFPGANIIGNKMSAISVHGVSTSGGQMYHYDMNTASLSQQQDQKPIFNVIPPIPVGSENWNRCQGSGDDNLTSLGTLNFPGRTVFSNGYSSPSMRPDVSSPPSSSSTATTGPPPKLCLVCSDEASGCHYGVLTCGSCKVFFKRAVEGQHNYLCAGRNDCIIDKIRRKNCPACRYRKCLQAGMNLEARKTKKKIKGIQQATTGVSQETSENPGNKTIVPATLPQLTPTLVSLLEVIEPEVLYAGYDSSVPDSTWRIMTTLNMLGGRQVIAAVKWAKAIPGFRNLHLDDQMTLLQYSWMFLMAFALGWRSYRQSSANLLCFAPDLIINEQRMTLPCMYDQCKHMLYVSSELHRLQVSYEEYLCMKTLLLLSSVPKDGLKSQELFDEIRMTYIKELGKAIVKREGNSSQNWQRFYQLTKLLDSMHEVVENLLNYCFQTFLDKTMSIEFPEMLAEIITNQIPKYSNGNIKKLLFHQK
Cytochrome P450 2C9 (Homo sapiens), sequence (P11712 whole entry, looked up): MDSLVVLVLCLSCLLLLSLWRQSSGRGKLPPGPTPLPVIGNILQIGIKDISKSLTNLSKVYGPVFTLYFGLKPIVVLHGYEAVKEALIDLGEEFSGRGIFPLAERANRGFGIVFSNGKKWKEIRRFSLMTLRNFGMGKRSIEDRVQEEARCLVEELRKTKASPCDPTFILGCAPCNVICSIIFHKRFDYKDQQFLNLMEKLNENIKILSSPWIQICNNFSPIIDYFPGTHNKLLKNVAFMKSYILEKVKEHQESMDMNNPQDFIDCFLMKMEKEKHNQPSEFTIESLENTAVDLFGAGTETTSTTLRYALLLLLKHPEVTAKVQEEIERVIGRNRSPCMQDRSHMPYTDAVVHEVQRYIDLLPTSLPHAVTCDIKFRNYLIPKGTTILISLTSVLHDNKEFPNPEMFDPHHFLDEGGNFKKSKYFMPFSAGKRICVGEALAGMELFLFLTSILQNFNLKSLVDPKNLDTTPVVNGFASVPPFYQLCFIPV
Cytochrome P450 3A4 (Homo sapiens), sequence (P08684 whole entry, looked up): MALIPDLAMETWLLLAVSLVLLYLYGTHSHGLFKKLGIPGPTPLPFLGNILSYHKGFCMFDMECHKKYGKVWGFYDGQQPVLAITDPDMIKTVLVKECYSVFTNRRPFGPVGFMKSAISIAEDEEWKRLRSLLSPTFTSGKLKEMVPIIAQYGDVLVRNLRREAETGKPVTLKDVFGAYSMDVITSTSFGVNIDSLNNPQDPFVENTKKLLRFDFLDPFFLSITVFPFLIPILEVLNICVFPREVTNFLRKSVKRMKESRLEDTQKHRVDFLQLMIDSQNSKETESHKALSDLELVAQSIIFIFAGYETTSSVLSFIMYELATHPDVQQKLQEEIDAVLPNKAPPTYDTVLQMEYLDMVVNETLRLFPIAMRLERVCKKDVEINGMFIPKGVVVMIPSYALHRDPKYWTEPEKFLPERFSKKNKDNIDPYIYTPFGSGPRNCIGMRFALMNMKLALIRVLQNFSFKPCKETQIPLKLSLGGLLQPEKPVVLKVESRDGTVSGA
Nuclear receptor subfamily 1 group I member 3 (Homo sapiens), sequence (Q14994 whole entry, looked up): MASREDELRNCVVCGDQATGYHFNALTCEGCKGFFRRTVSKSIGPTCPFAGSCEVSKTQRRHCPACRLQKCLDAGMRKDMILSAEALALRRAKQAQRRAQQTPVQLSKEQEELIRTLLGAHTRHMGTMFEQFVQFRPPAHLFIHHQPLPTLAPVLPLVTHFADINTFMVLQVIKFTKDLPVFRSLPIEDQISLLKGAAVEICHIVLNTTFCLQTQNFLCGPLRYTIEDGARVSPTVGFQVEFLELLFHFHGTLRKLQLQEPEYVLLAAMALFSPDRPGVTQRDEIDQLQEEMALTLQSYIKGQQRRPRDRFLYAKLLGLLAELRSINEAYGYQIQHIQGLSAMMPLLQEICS
DNA dC->dU-editing enzyme APOBEC-3G (Homo sapiens), sequence (Q9HC16 whole entry, looked up): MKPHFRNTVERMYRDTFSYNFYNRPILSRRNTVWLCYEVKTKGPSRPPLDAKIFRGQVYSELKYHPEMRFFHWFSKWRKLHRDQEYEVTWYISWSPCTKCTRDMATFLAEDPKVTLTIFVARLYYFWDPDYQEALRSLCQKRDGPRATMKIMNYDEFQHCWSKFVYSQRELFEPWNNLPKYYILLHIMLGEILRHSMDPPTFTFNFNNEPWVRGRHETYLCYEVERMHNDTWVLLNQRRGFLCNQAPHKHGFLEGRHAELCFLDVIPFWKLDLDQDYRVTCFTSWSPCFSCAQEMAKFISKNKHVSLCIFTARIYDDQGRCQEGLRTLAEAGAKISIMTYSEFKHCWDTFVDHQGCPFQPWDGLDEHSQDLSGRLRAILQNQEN
Ubiquitin carboxyl-terminal hydrolase 1 (Homo sapiens), sequence (O94782 whole entry, looked up): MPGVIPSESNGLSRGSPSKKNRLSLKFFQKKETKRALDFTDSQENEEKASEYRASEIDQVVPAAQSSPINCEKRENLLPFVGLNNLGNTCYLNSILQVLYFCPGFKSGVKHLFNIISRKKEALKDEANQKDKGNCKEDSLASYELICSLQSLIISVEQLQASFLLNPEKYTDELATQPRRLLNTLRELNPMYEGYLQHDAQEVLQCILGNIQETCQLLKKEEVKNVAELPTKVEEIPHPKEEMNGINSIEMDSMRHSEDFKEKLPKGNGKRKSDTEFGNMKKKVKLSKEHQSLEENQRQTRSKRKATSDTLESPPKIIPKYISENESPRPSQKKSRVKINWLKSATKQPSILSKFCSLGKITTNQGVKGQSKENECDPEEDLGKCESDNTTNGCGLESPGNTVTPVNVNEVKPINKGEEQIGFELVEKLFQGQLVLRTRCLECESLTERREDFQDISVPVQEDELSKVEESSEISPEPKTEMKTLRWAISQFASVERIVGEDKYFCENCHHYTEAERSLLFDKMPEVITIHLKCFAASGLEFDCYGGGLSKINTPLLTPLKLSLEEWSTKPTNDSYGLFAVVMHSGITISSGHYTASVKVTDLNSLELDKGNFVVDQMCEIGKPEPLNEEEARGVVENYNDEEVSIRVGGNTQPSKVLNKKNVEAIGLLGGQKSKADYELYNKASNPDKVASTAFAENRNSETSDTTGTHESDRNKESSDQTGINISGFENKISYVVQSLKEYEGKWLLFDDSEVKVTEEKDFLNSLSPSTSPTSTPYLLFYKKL
Cytochrome P450 2D6 (Homo sapiens), sequence (P10635 whole entry, looked up): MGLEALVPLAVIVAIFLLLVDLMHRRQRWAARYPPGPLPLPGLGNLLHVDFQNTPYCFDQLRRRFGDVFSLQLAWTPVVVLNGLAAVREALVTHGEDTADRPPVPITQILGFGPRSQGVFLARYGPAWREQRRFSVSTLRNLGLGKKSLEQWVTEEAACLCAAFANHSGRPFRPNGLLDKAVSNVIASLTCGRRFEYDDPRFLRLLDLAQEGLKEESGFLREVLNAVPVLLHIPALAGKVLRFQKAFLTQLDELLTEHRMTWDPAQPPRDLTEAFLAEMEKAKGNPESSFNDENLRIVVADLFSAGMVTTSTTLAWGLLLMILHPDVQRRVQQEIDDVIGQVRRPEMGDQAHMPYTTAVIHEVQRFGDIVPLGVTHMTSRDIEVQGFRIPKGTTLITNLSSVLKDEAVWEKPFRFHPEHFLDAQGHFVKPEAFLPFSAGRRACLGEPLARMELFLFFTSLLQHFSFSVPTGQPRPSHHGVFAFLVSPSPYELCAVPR
Cytochrome P450 1A2 (Homo sapiens), sequence (P05177 whole entry, looked up): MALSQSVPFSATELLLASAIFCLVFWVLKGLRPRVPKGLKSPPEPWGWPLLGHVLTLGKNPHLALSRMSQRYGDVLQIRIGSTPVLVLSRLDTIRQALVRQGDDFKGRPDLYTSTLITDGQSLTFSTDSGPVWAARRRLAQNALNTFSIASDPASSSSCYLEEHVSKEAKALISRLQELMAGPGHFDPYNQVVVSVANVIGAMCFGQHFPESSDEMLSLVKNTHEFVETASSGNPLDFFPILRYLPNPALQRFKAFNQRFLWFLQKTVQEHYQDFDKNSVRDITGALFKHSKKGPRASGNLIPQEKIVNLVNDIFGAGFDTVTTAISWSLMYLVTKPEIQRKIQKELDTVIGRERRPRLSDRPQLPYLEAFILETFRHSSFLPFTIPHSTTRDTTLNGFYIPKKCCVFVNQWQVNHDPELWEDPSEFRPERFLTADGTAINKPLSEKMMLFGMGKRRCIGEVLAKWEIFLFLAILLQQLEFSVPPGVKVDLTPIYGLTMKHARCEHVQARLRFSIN
Nicotinamide N-methyltransferase (Homo sapiens), sequence (P40261 whole entry, looked up): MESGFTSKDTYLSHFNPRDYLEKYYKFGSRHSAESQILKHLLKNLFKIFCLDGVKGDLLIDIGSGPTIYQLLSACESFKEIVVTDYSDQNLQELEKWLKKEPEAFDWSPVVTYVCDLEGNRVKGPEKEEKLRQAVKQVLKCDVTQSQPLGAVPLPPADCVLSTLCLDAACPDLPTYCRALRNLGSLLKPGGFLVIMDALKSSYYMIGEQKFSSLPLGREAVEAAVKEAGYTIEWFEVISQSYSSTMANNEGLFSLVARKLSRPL

Nc1ncnc2c1ccn2[C@@H]1O[C@H](CO)[C@@H](O)[C@H]1O
active: Potency [1] 1.12 µM

COc1ccc2c(c1O)-c1c(OC)c(OC)cc3c1[C@H](C2)N(C)CC3
inactive: outcome [2] | activity change, negative = inhibition [4] -3.12% | Potency [5] > 20.6 µM and > 46 µM | Potency [6] > 20.6 µM and > 46 µM | outcome [7] | Potency [8] | Potency [9] | Potency [10] | Potency [11] | Potency [12] | Potency [13] | outcome [14] | Potency [15] | outcome [16] | Potency [17] | outcome [18] | Potency [19] | Potency [20] | Potency [21] | max response [22] 1.18% | outcome [23] | outcome [24]
active: Potency [3] 10 µM

NC(=O)c1ccc(N2CC3CCC(C2)N3CC(F)(F)F)nn1
10.2%: activity [25]
-22.1%: activity [27]
10.9%: activity [28]
9.09%: activity change, negative = inhibition [26]

From PubChem BioAssay (NCATS)
